This passage reports binding signal results from article PMC5700166.

For experiment [1], the target named is T1, GST-Nv-NF-kB (Ser allele) (Nematostella vectensis, UniProt A7UNT2 2-411).
T1 sequence: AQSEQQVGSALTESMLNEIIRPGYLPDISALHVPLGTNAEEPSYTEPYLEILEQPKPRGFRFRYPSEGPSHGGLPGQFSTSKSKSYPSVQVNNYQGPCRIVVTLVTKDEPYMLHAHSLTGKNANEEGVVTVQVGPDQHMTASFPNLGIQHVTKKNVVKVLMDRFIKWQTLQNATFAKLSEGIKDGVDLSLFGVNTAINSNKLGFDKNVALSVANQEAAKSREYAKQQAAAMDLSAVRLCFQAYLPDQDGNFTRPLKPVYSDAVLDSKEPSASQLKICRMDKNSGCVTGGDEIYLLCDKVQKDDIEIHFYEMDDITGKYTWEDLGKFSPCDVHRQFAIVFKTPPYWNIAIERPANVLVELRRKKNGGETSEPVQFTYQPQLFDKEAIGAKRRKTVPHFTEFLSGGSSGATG
The experiment in a line: protein-binding microarray (PBM); PBM: ~300 nM protein, 6 mM HEPES pH 7.8, 80 mM KCl, 0.5 mM EDTA, 0.5 mM EGTA, 6% glycerol, 35 ng/ul poly-dIdC, 1% milk, 1 h, room temperature; Ap Aiptasia and Nv Nematostella (sea anemones) / Co Capsaspora / Aq Amphimedon (sponge) / Dm Drosophila / Hu human; RHD is the Rel homology domain; high values mean tight binding. The following applies: dsDNA, one strand shown.

For experiment [2], the target named is GST-Hu-p50 (Homo sapiens, UniProt P19838 7-356). The description is as above. Particulars: dsDNA, one strand shown.
Sequence of GST-Hu-p50 (P19838 7-356): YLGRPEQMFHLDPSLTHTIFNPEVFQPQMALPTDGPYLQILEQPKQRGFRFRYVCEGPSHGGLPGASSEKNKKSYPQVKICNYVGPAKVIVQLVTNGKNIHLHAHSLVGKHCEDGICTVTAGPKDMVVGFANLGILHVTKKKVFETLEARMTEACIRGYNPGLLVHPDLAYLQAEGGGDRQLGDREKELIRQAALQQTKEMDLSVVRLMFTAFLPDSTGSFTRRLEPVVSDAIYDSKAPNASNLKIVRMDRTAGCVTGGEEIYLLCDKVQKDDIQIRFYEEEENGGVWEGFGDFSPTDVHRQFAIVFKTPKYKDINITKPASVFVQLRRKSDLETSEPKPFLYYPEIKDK

As for “CCGATTAACATCAAATAAATCCCTGATGTTAATCGGGTCTTGATTCGCTTGACGCTGCTG”, the figures for the binding signal in experiment [1] and in experiment [2] were 3.53 z-score and 3.29 z-score, respectively.
For “CCGATTAACATCAGGAACGCCCCTGATGTTAATCGGGTCTTGATTCGCTTGACGCTGCTG”, the figures for the binding signal in experiment [1] and in experiment [2] were 1.92 z-score and 3 z-score, respectively.
Turning to “CCGATTAACATCAGGTAATCACCTGATGTTAATCGGGTCTTGATTCGCTTGACGCTGCTG”, the binding signal in experiment [1] is 2.78 z-score; in experiment [2], 2.85 z-score.
In the same order, the values of “CCGATTAACATCAGAAATCCCACTGATGTTAATCGGGTCTTGATTCGCTTGACGCTGCTG” are 1.91 z-score and 2.66 z-score.
With “CCGATTAACATCAGGCACTCCCCTGATGTTAATCGGGTCTTGATTCGCTTGACGCTGCTG”, the figures for the binding signal in experiment [1] and in experiment [2] were 2.69 z-score and 3.37 z-score, respectively.
With “CCGATTAACATCAGGGAATACCATGATGTTAATCGGGTCTTGATTCGCTTGACGCTGCTG”, the binding signal was found to be 2.61 z-score in experiment [1] and 1.46 z-score in experiment [2].
Taken in the same sequence, the figures for “CCGATTAACATCAAAAACTACCCTGATGTTAATCGGGTCTTGATTCGCTTGACGCTGCTG” were 4.59 z-score and 3.73 z-score.
For the sequence “CCGATTAACATCAAAAACACCCCTGATGTTAATCGGGTCTTGATTCGCTTGACGCTGCTG”, the binding signal came to 3.89 z-score in experiment [1] and 4.99 z-score in experiment [2].
Taken in the same sequence, the figures for “CCGATTAACATCACCAGTTTCCCTGATGTTAATCGGGTCTTGATTCGCTTGACGCTGCTG” were 4.89 z-score and 2.39 z-score.
In the same order, the values of “CCGATTAACATCAGGGGATGACCTGATGTTAATCGGGTCTTGATTCGCTTGACGCTGCTG” are 3.75 z-score and 3.42 z-score.
In the same order, the values of “CCGATTAACATCAGGCCACCCCCTGATGTTAATCGGGTCTTGATTCGCTTGACGCTGCTG” are 2.48 z-score and 3.82 z-score.
As to “CCGATTAACATCAGGGGCTGTACTGATGTTAATCGGGTCTTGATTCGCTTGACGCTGCTG”, the binding signal was 2.32 z-score in experiment [1] and 3.36 z-score in experiment [2].
Take “CCGATTAACATCAGGGTATTCCATGATGTTAATCGGGTCTTGATTCGCTTGACGCTGCTG”: the binding signal came out at 4.16 z-score in experiment [1] and 4.11 z-score in experiment [2].
Taken in the same sequence, the figures for “CCGATTAACATCAGAAATTCCCATGATGTTAATCGGGTCTTGATTCGCTTGACGCTGCTG” were 5.93 z-score and 4.64 z-score.
In the same order, the values of “CCGATTAACATCAGGCCTCCCCCTGATGTTAATCGGGTCTTGATTCGCTTGACGCTGCTG” are 4.46 z-score and 4.37 z-score.
For “CCGATTAACATCACGGAAAACCCTGATGTTAATCGGGTCTTGATTCGCTTGACGCTGCTG”, the binding signal in experiment [1] was 1.92 z-score; in experiment [2], 2.12 z-score.
Taken in the same sequence, the figures for “CCGATTAACATCACCACTTTCCCTGATGTTAATCGGGTCTTGATTCGCTTGACGCTGCTG” were 5.06 z-score and 3.47 z-score.
“CCGATTAACATCAAGTATTTCCCTGATGTTAATCGGGTCTTGATTCGCTTGACGCTGCTG”: the binding signal in experiment [1] was found to be 5.24 z-score; in experiment [2], 3.64 z-score.
Taken in the same sequence, the figures for “CCGATTAACATCAGGGAGCTCCCTGATGTTAATCGGGTCTTGATTCGCTTGACGCTGCTG” were 1.82 z-score and 2.59 z-score.
Taken in the same sequence, the figures for “CCGATTAACATCAGGGGGGGACCTGATGTTAATCGGGTCTTGATTCGCTTGACGCTGCTG” were 3.87 z-score and 3.99 z-score.
In the same order, the values of “CCGATTAACATCAGGAAATTTGATGATGTTAATCGGGTCTTGATTCGCTTGACGCTGCTG” are 1.01 z-score and 1 z-score.
For “CCGATTAACATCAAGTTTACCCCTGATGTTAATCGGGTCTTGATTCGCTTGACGCTGCTG”, the binding signal in experiment [1] was 3.57 z-score; in experiment [2], 3.2 z-score.
In the same order, the values of “CCGATTAACATCAGTACGGGAAATGATGTTAATCGGGTCTTGATTCGCTTGACGCTGCTG” are 2.82 z-score and 1.94 z-score.
Consider “CCGATTAACATCAGGGAGTCCCATGATGTTAATCGGGTCTTGATTCGCTTGACGCTGCTG”, for which the figures for the binding signal in experiment [1] and in experiment [2] were 2.92 z-score and 3.1 z-score, respectively.
“CCGATTAACATCAGATTTTTCCCTGATGTTAATCGGGTCTTGATTCGCTTGACGCTGCTG”: the binding signal came out at 6.27 z-score in experiment [1] and 3.71 z-score in experiment [2].
In the same order, the values of “CCGATTAACATCAAACTCTCCCCTGATGTTAATCGGGTCTTGATTCGCTTGACGCTGCTG” are 4.93 z-score and 4.08 z-score.
Take “CCGATTAACATCACCCCTCCCCGTGATGTTAATCGGGTCTTGATTCGCTTGACGCTGCTG”: the results for the binding signal in experiment [1] and in experiment [2] were 3.23 z-score and 3.01 z-score, respectively.
For the sequence “CCGATTAACATCAAGGTAATCCCTGATGTTAATCGGGTCTTGATTCGCTTGACGCTGCTG”, the binding signal in experiment [1] came to 2.34 z-score; in experiment [2] it was 1.4 z-score.
Take “CCGATTAACATCAGGGAATTAACTGATGTTAATCGGGTCTTGATTCGCTTGACGCTGCTG”: the figures for the binding signal in experiment [1] and in experiment [2] were 3.91 z-score and 2.81 z-score, respectively.
Taken in the same sequence, the figures for “CCGATTAACATCAATCGTCCCCCTGATGTTAATCGGGTCTTGATTCGCTTGACGCTGCTG” were 4.3 z-score and 3.44 z-score.
In the same order, the values of “CCGATTAACATCAAACAAACCCCTGATGTTAATCGGGTCTTGATTCGCTTGACGCTGCTG” are 2.48 z-score and 3.95 z-score.
“CCGATTAACATCAGAATCTCCCATGATGTTAATCGGGTCTTGATTCGCTTGACGCTGCTG”: the binding signal in experiment [1] was 1.67 z-score; in experiment [2] it was 2.18 z-score.
“CCGATTAACATCAGAAAAAACCCTGATGTTAATCGGGTCTTGATTCGCTTGACGCTGCTG”: the binding signal in experiment [1] was 5.08 z-score; in experiment [2] it was 4.96 z-score.
